Measurements reported in the supplement of paper PMC3334620.
The full ranking holds about 33,000 sequences; the median of “E-score (-0.5 to 0.5)” is about -0.0034, and the highest 2% start at about 0.25. Only a selection was taken, and the highest values are over-represented in it overall.

biological target: T1, Yap3 (UniProt P38749); experiment: PBM E-score (8-mer binding enrichment) (E-score (-0.5 to 0.5)); higher = stronger / more preferred TF binding; conditions: protein concentration: 100 nM; construct: GST-full length
T1 sequence: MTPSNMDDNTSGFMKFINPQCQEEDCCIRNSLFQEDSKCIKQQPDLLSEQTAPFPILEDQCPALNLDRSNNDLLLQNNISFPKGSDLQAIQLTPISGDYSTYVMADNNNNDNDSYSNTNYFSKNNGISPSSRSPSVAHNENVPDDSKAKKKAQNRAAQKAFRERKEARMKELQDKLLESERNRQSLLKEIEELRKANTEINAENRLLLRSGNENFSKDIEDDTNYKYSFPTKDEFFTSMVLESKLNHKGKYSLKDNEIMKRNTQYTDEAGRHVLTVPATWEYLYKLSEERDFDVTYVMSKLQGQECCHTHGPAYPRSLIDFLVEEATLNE
Outline: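 GST-tagged yeast TFs (full-length or DNA-binding domain) were made by PURExpress in vitro transcription/translation and applied at about 100-200 nM to universal all-10-mer Agilent arrays. The arrays were made double-stranded by primer extension, on fresh or once-stripped slides. Bound protein was detected with fluorescent anti-GST, and scans were normalised with masliner. Each ungapped eight-base word, pooled with its reverse complement, received an E-score (modified Wilcoxon-Mann-Whitney statistic) from the Universal PBM Analysis Suite.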

Row | Sequence | PBM E-score
1 | TAGTTCCA | 0.14
2 | ATATATAC | 0.299
3 | CCCCACTA | -0.135
4 | TAAATGAA | 0.117
5 | AGTATTAA | 0.186
6 | ACTCACCA | -0.0571
7 | GAACCAAA | -0.0377
8 | TAGGCCCA | -0.198
9 | GTCCTATA | -0.0462
10 | GTTTGAGA | -0.0917
11 | CTGGTCTA | -0.0194
12 | CTATCTCA | -0.0511
13 | CACTGAAA | 0.0595
14 | AAAATAAG | 0.271
15 | AAAAGGGG | -0.187
16 | CTAAAATA | 0.148
17 | CTTTAATA | 0.285
18 | AATTAATA | 0.353
19 | ATTGAAAA | 0.266
20 | CGTCGCAG | -0.0218
21 | GTTATTGA | 0.117
22 | CTTAATTA | 0.174
23 | CGTGTGTA | 0.172
24 | AGTCGACT | 0.277
25 | ATCGTTTA | 0.135

Row | Sequence | PBM E-score
26 | CGTTTCCA | 0.105
27 | AACTTGAT | 0.15
28 | AGAACTGC | -0.131
29 | AAAAAACA | 0.315
30 | ACTTATAC | 0.174
31 | AGATTATG | 0.129
32 | GAAATATC | 0.0879
33 | CTTTATTA | 0.199
34 | CTACGCGC | -0.0286
35 | CTTAGTCC | -0.0515
36 | CTTACGAA | 0.259
37 | ATTGTTAC | 0.288
38 | CAACATTG | 0.115
39 | AGACAATC | 0.129
40 | AATTATCC | 0.133
41 | ATTTTCAG | 0.286
42 | AAAACTAG | 0.021
43 | GCTGCTCC | -0.307
44 | ATACTTCA | 0.0363
45 | ACTACTAC | 0.0925
46 | CATCTGGC | -0.066
47 | CCAGTTAA | 0.143
48 | GACTTACC | -0.11
49 | AACTCATT | 0.0581
50 | CCATCGTA | 0.0169

Row | Sequence | PBM E-score
51 | AAGTCGCG | 0.146
52 | AGAGAGCC | -0.201
53 | ACATATTA | 0.305
54 | GATTTCCA | 0.0257
55 | GGAGCGCA | -0.261
56 | ATACGGAA | 0.185
57 | GCCAGTCC | -0.343
58 | CTAAGCAA | -0.0294
59 | ACAGATCC | 0.145
60 | GTTGGCTA | 0.12
61 | TCCATGGA | 0.142
62 | GTATGAGA | 0.158
63 | AGGGGCAA | 0.0575
64 | CATAATTA | 0.316
65 | GAAATGAC | 0.259
66 | AACGGTCG | 0.105
67 | AAGCATTA | 0.106
68 | GGCTACAC | -0.166
69 | AAAAAAAC | 0.151
70 | CATTTTAG | 0.121
71 | AATTACCC | 0.107
72 | CGTAGATA | 0.0847
73 | ATAGATTG | 0.119
74 | ATTTAACA | 0.195
75 | GTATAAAA | 0.287

Row | Sequence | PBM E-score
76 | ACTAAGTG | -0.00977
77 | TCGCGTAA | 0.302
78 | CAAATACC | 0.0818
79 | CAGCGAAG | -0.16
80 | ATATACTC | 0.126
81 | ATAAAAAG | 0.261
82 | CGCGCTGA | 0.0303
83 | ATTATGTG | 0.291
84 | ATAAATTA | 0.365
85 | CTCCGTGA | -0.0971
86 | CCTAGTCA | 0.0001
87 | CAAAAATC | 0.051
88 | ATAAGAAT | 0.207
89 | ACTTTATG | 0.124
90 | CATAAGTC | 0.112
91 | CCGCGAGG | -0.0632
92 | CTGATTAA | 0.203
93 | ATATCAGG | -0.0437
94 | GTACTGAA | 0.117
95 | GTTACTGA | 0.106
96 | CCTACCCG | -0.174
97 | CGTATTAG | 0.152
98 | ACTGATCA | 0.131
99 | GGCTTATA | -0.00779
100 | GGTAAATA | 0.111

Row | Sequence | PBM E-score
101 | TTATCAAA | 0.283
102 | ATTTAAGG | 0.0621
103 | AAAGATGA | 0.144
104 | AATAGAAA | 0.138
105 | CCCACCAA | 0.0694
106 | AGAATGCG | 0.0426
107 | ATAGAGCA | 0.0256
108 | AATGTTGC | 0.0681
109 | ATACATAG | 0.112
110 | TGACATAA | 0.3
111 | CTGCCCAA | -0.122
112 | CACAGGCA | 0.0714
113 | CAAGCAAA | 0.00556
114 | CATATTAC | 0.282
115 | ATGGTGGA | -0.062
116 | AAATGATC | -0.129
117 | CGACCGCG | -0.129
118 | GATTCAAA | 0.0843
119 | GTATCTGA | 0.133
120 | AATATTAG | 0.239
121 | AAGTTATT | 0.174
122 | CACAACAC | 0.173
123 | AATGCAAG | 0.0231
124 | ATGATTAG | 0.124
125 | CATGCACC | -0.191

Row | Sequence | PBM E-score
126 | AATCCGGA | 0.256
127 | CACAGTAG | 0.0618
128 | CTTAGTAA | 0.429
129 | CCAATTTA | 0.258
130 | AATCAATT | 0.256
131 | GAATATTA | 0.263
132 | GTATTAAC | 0.0508
133 | ATCACGTC | 0.16
134 | CCACATAC | 0.249
135 | ATGGCACC | -0.14
136 | CTAAATAC | 0.0333
137 | CAAATTAA | 0.155
138 | AAACGTAT | 0.145
139 | ATGGCCGA | 0.0282
140 | TAAATTTA | 0.26
141 | AGTATTTA | 0.16
142 | AGTCGCGA | 0.272
143 | ATCACTCG | 0.0758
144 | ATGGCCAA | -0.114
145 | CATAGTTA | 0.0154
146 | CATTTCCC | 0.293
147 | ACACTCGT | 0.00445
148 | CGCAGCGA | -0.0766
149 | CGGGTAAC | -0.0884
150 | TCTGCTAA | 0.0116

Row | Sequence | PBM E-score
151 | TGCGACAA | -0.00108
152 | TATAACAA | 0.265
153 | ATACTAAA | 0.188
154 | ATTGTCCG | 0.216
155 | ACAAATTG | 0.173
156 | AATTTGCG | 0.0563
157 | GTTCATTA | 0.259
158 | ACGTCTCT | -0.138
159 | CCAAGAAA | -0.00981
160 | ACAACTGC | 0.0481
161 | GTTCATAA | 0.0365
162 | CATATCAG | 0.064
163 | TGTAGAAA | 0.0253
164 | ATACCATC | 0.119
165 | GGGCTGCA | -0.195
166 | ATTTAGCC | 0.0798
167 | AGCAACTA | 0.143
168 | AGCCAGGA | -0.0633
169 | AATTATGC | 0.273
170 | AATTAATG | 0.29
171 | AACGATAT | 0.269
172 | GTATAATA | 0.287
173 | CTCGCTGC | -0.0528
174 | GTCAGCCA | -0.0924
175 | AGCTCTAG | -0.0862

Row | Sequence | PBM E-score
176 | TTAAACAA | -0.026
177 | AAAGAAAT | 0.26
178 | CCGAACCA | -0.116
179 | AAATCCAC | 0.0662
180 | AAGAAGGG | -0.0033
181 | CACTAACA | 0.162
182 | AATACGTG | 0.0823
183 | CCGATCAG | -0.00295
184 | AATTTACG | 0.239
185 | ACAGCAAG | 0.247
186 | ACCATCAC | 0.0126
187 | CACAACAA | 0.0683
188 | ATTCGTTC | 0.27
189 | AGGATGAA | 0.0231
190 | ATTACACG | 0.0795
191 | CTTAATAA | 0.275
192 | GCTGAAAC | -0.0804
193 | AGATTAAT | 0.194
194 | AGCGCACG | -0.0432
195 | ACTAATAT | 0.301
196 | ATTTCGAC | -0.0412
197 | AGAATAAA | 0.261
198 | AATATGGC | 0.0119
199 | CAGAGAAG | -0.127
200 | AGTTAGTC | 0.0694

Row | Sequence | PBM E-score
201 | CACAGTAA | 0.265
202 | AATTTATC | 0.325
203 | GCATTTTA | 0.227
204 | ACATTGTC | 0.261
205 | AGGTTTCA | 0.0131
206 | ACGGAAAT | 0.323
207 | ACTGTAAA | 0.257
208 | GTATTCAC | 0.113
209 | AAGGAAAA | 0.156
210 | CAAAGTGA | 0.0818
211 | AGTGATCC | -0.0505
212 | ACGAAAAG | 0.153
213 | ACGGTAGA | -0.0586
214 | AGTATTAC | 0.26
215 | GACCAGAA | -0.00826
216 | AGCAGAGA | -0.0117
217 | CCACTAGC | -0.158
218 | CTAAATAA | 0.155
219 | TAGTACTA | 0.0913
